Rows were chosen to be rich in hits. Some 3.1% of all compounds tested hit in one or more screens of this group.
BoNT A protease = BoNT/A light chain protease inhibitors, primary screen, biochemical, flow cytometry, MLPCN library | Botulinum neurotoxin type A light chain protease (Clostridium botulinum A str. ATCC 3502) | AID 588499, 2011 | inhibition, % at 10 µM | 360,000 compounds, 0.17% hits | multiplex microsphere protease substrate cleavage
PriA SSB inh = inhibitors of Klebsiella pneumoniae PriA binding to SSB C-terminal tail, primary screen, biochemical, AlphaScreen; PriA–SSB C-terminal tail interaction (Klebsiella pneumoniae); AlphaScreen SSBct-PriA binding, biotinylated peptide; inhibition, % at 33 µM; 430,000 compounds, 0.6% hits; AID 1272365, 2023; in the data active = inhibition mostly above about 37%, no sharp cut-off; inactive = mostly below about 20%
Bead autofluor = counter-screen for toxin protease inhibitors: compound fluorescence | compound autofluorescence counterscreen, microsphere flow cytometry; hits give high values | fluorescence intensity (concentration not given with the values) | 360,000 compounds, 3.1% hits | AID 624483; in the data active = fluorescence intensity above about 16000; inconclusive = no clear call, values can overlap the other calls
Anthrax LF prot = Bacillus anthracis LF protease inhibitors, primary screen, biochemical, multiplex microsphere, MLPCN library; Lethal factor (Bacillus anthracis), P15917; multiplex microsphere protease cleavage assay; inhibition, % at 10 µM; 360,000 compounds, 0.12% hits
Target sequence (P15917 whole entry, looked up): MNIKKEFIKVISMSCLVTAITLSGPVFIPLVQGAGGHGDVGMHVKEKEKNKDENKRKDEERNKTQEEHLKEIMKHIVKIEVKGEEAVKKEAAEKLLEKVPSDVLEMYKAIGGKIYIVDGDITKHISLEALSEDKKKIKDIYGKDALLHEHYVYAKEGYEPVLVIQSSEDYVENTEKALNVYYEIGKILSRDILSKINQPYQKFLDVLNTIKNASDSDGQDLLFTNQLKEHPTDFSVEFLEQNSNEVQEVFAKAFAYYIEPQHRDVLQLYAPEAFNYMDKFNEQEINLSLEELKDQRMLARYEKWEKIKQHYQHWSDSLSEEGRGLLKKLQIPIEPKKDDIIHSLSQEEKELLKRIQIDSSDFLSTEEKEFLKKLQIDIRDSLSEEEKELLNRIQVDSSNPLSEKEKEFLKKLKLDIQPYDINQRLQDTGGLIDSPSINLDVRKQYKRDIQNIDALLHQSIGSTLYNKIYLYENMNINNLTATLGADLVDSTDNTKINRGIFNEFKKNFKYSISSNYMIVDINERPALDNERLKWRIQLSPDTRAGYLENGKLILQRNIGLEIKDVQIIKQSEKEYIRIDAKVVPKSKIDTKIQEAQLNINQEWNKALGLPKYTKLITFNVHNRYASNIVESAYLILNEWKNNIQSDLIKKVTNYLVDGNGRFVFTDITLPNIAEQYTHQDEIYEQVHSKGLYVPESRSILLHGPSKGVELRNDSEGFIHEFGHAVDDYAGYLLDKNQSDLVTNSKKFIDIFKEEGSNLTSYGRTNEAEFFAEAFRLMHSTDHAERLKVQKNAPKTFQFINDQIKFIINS
BoNT-F LC inh = BoNT/F light chain protease inhibitors, primary screen, biochemical, flow cytometry, MLPCN library; Multiplex microsphere protease cleavage assay; inhibition, % at 10 µM; 360,000 compounds, 0.22% hits; AID 588497, 2011; in the data active = inhibition above about 35%, passing the limit was not always enough; inconclusive = no clear call, values can overlap the other calls
Large screens that a line does not name were inactive; ! = not active in a repeat. Rule as the data show it, unless noted: active = inhibition above about 30%; inconclusive = no clear call, values can overlap the other calls; inactive = below that.

Cn1cccc1Cc1nnc(SCC(=O)NCC2CCCO2)n1CCc1ccccc1 (configuration not stated)	BoNT A protease inconclusive, Bead autofluor 22577
Cc1ccc(Cl)cc1N1CCN(Cc2nc3c(c(=O)n(C)c(=O)n3C)n2Cc2ccccc2)CC1	none (no result: BoNT A protease, Bead autofluor, Anthrax LF prot, BoNT-F LC inh)
O=C(O)CC1S/C(=N\N=C2\CSC(=O)N2)NC1=O (configuration not stated)	PriA SSB inh 64 (no result: BoNT A protease, Bead autofluor, Anthrax LF prot, BoNT-F LC inh)
CS(=O)(=O)N1CCC(C(=O)N2CCC(c3ccccc3)C2)CC1 (configuration not stated)	none (no result: BoNT A protease, Bead autofluor, Anthrax LF prot, BoNT-F LC inh)
CCOC(=O)C1CCN(Cc2ccc(O)c3ncccc23)CC1	PriA SSB inh 93.6
COC(=O)c1ccc(/C=N/N2CCN(Cc3ccccc3)CC2)cc1	none (no result: PriA SSB inh)
O=C(NC1(C(F)(F)F)NC(=O)N(Cc2ccco2)C1=O)c1cccs1 (configuration not stated)	Bead autofluor 20774
COc1cc(C(=O)NCCSc2ccc(Br)cc2)cc(OC)c1OC	Bead autofluor 18300
Cc1cc2nnc(SCC(=O)N3CCCCC3)n2c(N)n1	none
Cc1ccc(C)n1-c1nc(=S)[nH][nH]1	Bead autofluor 16597
Cc1ccc(O)c(C2=NCCNC(C(F)(F)C(F)F)=C2)c1	Bead autofluor 23315
C[C@@](O)(CNC(=O)c1ccccc1Br)Cc1ccco1	none (no result: BoNT A protease, Bead autofluor, Anthrax LF prot, BoNT-F LC inh)
Clc1ccc(CN2CCCCCC2)cc1	BoNT-F LC inh inconclusive
CCOc1ccc2c(c1)n(CO)c(=S)n2CO	BoNT A protease inconclusive, Bead autofluor 22336
COc1ccc(OC)c(NS(=O)(=O)c2ccc(Cl)s2)c1	none
CC(C)(C)c1ccc(-c2nc3cc(N)ccc3o2)cc1	none
O=C(NCc1ccco1)c1cc2n(n1)C(C(F)(F)F)CC(c1ccc(F)cc1)N2 (configuration not stated)	none
CCOc1ccc(C(=O)CSc2nc(-c3ccc(Cl)cc3)cn2-c2ccccc2C)cc1	none (no result: BoNT A protease, Bead autofluor, Anthrax LF prot, BoNT-F LC inh)
O=C(CSc1ccc2nnc(-c3cccnc3)n2n1)NCC1CCCO1 (configuration not stated)	none
CCOc1ccc(OCC)c(NC(=O)C2CCN(c3ncccn3)CC2)c1	BoNT A protease inconclusive, Bead autofluor 22945
Cc1ccc(-c2nc3cc(NS(=O)(=O)c4ccc(C)cc4)ccc3o2)cc1	Bead autofluor 20631
O=C(c1cccs1)N1CCN(CCc2ccccc2)CC1	Bead autofluor 21277
Cc1c(C(=O)N2CCN(CCc3ccccc3)CC2)oc2ccccc12	Bead autofluor 24130
CCOc1ccc(C(=O)NC(C)CCc2ccccc2)cc1 (configuration not stated)	none
CCOC(=O)C1CCN(Cc2ccc(C(=O)OC)cc2)CC1	Bead autofluor 23791
O=C(NCc1ccc(F)cc1)C(c1cccs1)N(C(=O)c1csnn1)C1CC1 (configuration not stated)	BoNT A protease inconclusive, Bead autofluor 16343
COc1ccccc1NCc1ccc(O)c2ncccc12	none (no result: BoNT A protease, Bead autofluor, Anthrax LF prot, BoNT-F LC inh)
O=C(CSc1nc(-c2ccccc2)cs1)NC(=O)NCc1ccco1	none
COc1cccc(-c2[nH]nc3c2C(c2ccsc2)C(C#N)=C(N)O3)c1 (configuration not stated)	Bead autofluor 22773
O=S(=O)(NCC(c1ccsc1)N1CCCCCC1)c1ccccc1 (configuration not stated)	none (no result: BoNT A protease, Bead autofluor, Anthrax LF prot, BoNT-F LC inh)
COc1cc(NS(=O)(=O)c2ccc(NC(=O)CCSc3ccccc3)cc2)nc(OC)n1	none (no result: BoNT A protease, Bead autofluor, Anthrax LF prot, BoNT-F LC inh)
O=C(/C=C/Nc1ccc([N+](=O)[O-])cc1Br)c1cccc2ccccc12	BoNT A protease 38 (no result: PriA SSB inh)
CCOC(=O)c1ccc(NC(=O)CN2CC(c3nc(-c4ccco4)no3)C2)cc1	none (no result: BoNT A protease, Bead autofluor, Anthrax LF prot, BoNT-F LC inh)
O=C(Nc1ccccc1)c1ccc(OC(=O)c2cc3ccccc3o2)cc1	Bead autofluor 21900
Cc1ccc(-c2csc(NC(=O)CSc3ncn(-c4ccccc4)n3)n2)cc1	none
COc1cc(CN2CCN(C[C@H](O)C3CC3)CC2)cc(OC)c1	none (no result: BoNT A protease, Bead autofluor, Anthrax LF prot, BoNT-F LC inh)
Cc1cccc(C(CC(=O)NCc2ccco2)c2ccccc2)c1O (configuration not stated)	none
COc1ccccc1CNC(=O)CCn1c(=O)[nH]c2ccsc2c1=O	BoNT A protease inconclusive, Bead autofluor 21437
Cc1ccnc(N2CCC(C(=O)NCc3ccc(F)cc3)CC2)n1	none
O=S(=O)(/C=C/c1ccccc1)NCc1ccccc1	none (no result: BoNT A protease, Bead autofluor, Anthrax LF prot, BoNT-F LC inh)
O=C(CN1CCC(C(=O)c2ccc(F)cc2)CC1)Nc1ccc(F)cc1	none
Cc1ccc(NC(=O)c2cnc(SCC(=O)Nc3ccccc3C(F)(F)F)n(C)c2=O)cc1C	none (no result: BoNT A protease, Bead autofluor, Anthrax LF prot, BoNT-F LC inh)

Screening results (PubChem)
